Results as given in PubChem BioAssay AID504465 (National Center for Advancing Translational Sciences (NCATS), 2011).
In all, about 2,100 compounds went through this assay and about 210 (10%) were called active. About 53% were inconclusive and are not listed. Some of the results follow. A number with no mark means an inactive call. Calls follow the shape of the dose curve; as a rule, active = well fitted inhibition curve with a large enough effect; inconclusive = small, poorly fitted or top-dose-only effect, or effect the other way; inactive = no such curve, though single readings can be large or run the other way.

Experiment: IN Cell qHTS Assay for Inhibitors of the mTORC1 Signaling Pathway in MEF (Tsc2-/-, p53-/-) Cells: Sytravon; also: nearly all actives have a fitted effect of over 60% in size;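 as to activity, negative = inhibition: plate controls were DMSO wells for no effect and 7.5 nM rapamycin full pathway inhibition for full effect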
Conditions: phospho-rpS6 immunofluorescence, 24 h; series mostly up to 38.3 µM; activity, negative = inhibition: at the top concentration
Method in brief: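 Tsc2-/-, p53-/- MEFs (empty-vector) treated with compound 24 h at 37 degree Celsius, then fixed and stained for phospho-rpS6 Ser235/236 (Alexa-488) plus Hoechst. Reported as % positive cells, thresholds set against 7.5 nM rapamycin and DMSO wells.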
Potency is read from the fitted curve at half-maximal effect.

Compound	activity, negative = inhibition [%]	Potency
CSc1ncc(Cl)c(C(=O)N(C)c2ccccc2)n1	-7.39	
CCOc1ccc(N(C(=O)Cn2nnc3ccccc32)C(C(=O)NCc2ccccc2)c2ccc(OC)cc2)cc1 (stereo not given)	-3.48	
CN(C)CCNC(=O)c1ccc(-n2c(-c3ccccc3)cc3c2CCCCC3)cc1	-13.6	
Cc1ccccc1C(=O)N1CCC(c2nc3ccccc3s2)CC1	-16.3	
O=C(CSc1cn(CCNC(=O)c2ccccc2F)c2ccccc12)Nc1ccc(F)cc1	-11.5	
O=S(=O)(c1ccccc1)c1nc(-c2cccs2)oc1SCc1ccccc1F	-2.37	
CCCS(=O)(=O)c1ncc(Cl)c(C(=O)N2CCN(c3ccc(OC)cc3)CC2)n1	0	
O=C(C1CCC(CNS(=O)(=O)c2ccc(Br)s2)CC1)N1CCN(c2ccccc2)CC1 (stereo not given)	3.43	
O=C(NCc1ccccc1Cl)C1CCCN(c2nc3ccccc3n3cccc23)C1 (stereo not given)	-2.13	
Cc1ccccc1Nc1c(-c2c[nH]c3ccccc23)nc2cccc(C)n12	-70	
Cc1ccc(NC(=O)C(Cc2c[nH]c3ccccc23)NC(=O)OC(C)(C)C)c(C)c1 (stereo not given)	30.2	
COc1ccc(Cl)cc1NC(=O)c1c(NCc2ccc(C)o2)sc2c1CCC(C)C2 (stereo not given)	0	
Fc1ccc(C(NCCc2ccccc2)c2nnc(-c3ccccc3Cl)o2)cc1 (stereo not given)	-3.75	
Cc1cccc(Cn2c(=O)n(CCCC(=O)NCc3ccccc3Cl)c(=O)c3ccccc32)c1	-5.71	
CCOC(=O)c1c(C)[nH]c(CCC(=O)NCc2ccc(OC)cc2OC)c1C	12.9	
CCCS(=O)(=O)N1CC(=O)N(c2ccccc2F)C(C)(C(=O)NC2CCCCCC2)C1 (stereo not given)	1.49	
COc1ccccc1N1CCN(C(=O)c2nc(SC)ncc2Cl)CC1	-10.7	
Cc1ccc(OCC(=O)NCC2(N3CCN(C)CC3)CCCCC2)cc1	-19.1	
COc1cccc(NC(=O)C2CCC(CNS(=O)(=O)c3csc(C(N)=O)c3)CC2)c1 (stereo not given)	1.3	
CC(CNC(=O)c1ccc2nc(CCc3ccccc3)oc2c1)c1ccccc1 (stereo not given)	-0.769	
COc1cc(C(=O)N2CCc3c([nH]c4ccccc34)C2c2ccc(C)cc2)cc(OC)c1OC (stereo not given)	-41.5	
Cc1cn2c(=O)cc(COC(=O)c3ccc(NC(=O)COc4ccccc4C)cc3)nc2s1	0	
COc1ccc(-n2nnc(-c3nsc(NC(=O)c4ccc(C)c(C)c4)n3)c2C)cc1Cl	-25.9	
Cc1nnc(NC(=O)CSCc2cc(=O)c3ccccc3[nH]2)s1	14.3	
COc1ccc(NC(=O)CCCN2C(=O)CCn3nc(-c4cn(C)c5ccccc45)cc32)cc1	0.526	

Compound	activity, negative = inhibition [%]	Potency
CC1CCCCN1CCCNC(=O)c1cc(Sc2cccc(Cl)c2)nc2ccccc12 (stereo not given)	6.25	
Cc1cccc(C(=O)Nc2c(C(=O)NCc3ccc(Cl)cc3)sc3nc(C)cc(C)c23)c1	-100	
CCN(CC)CCNC(=O)c1ccc(-n2c(-c3ccccc3)cc3c2CCCC3)cc1	-15.2	
CCOc1ccc(-c2cc(C(=O)N3CCN(c4cccc(C(F)(F)F)c4)CC3)c3ccccc3n2)cc1	6.25	
CCCC(=O)Nc1cccc(-c2cn3c(C)csc3n2)c1	-23.1	
O=S(=O)(c1ccc(Cl)cc1)c1nc(-c2ccco2)oc1SCc1ccccc1F	-30.3	
COc1ccc(NC(=O)c2c(C)oc3ccc(O)c(CN4CCC(C)CC4)c23)cc1Cl		13.1 µM (active)
COc1ccc(S(=O)(=O)Nc2ccc3oc4c(c3c2)CCCC4)cc1	-24	
Cc1ccc(F)cc1NC(=O)CSc1nc(-c2cccs2)cc(C(F)(F)F)n1		11.7 µM (active)
CCOc1ccc(C2CC(=O)c3c([nH]c(C(=O)OCc4ccccc4)c3C)C2)cc1 (stereo not given)		16.5 µM (active)
CN(CCCNC(=O)c1cc2c(Cl)nc3ccccc3c2s1)Cc1ccccc1		18.5 µM (active)
COc1cc(CNc2ccc3c(c2)ncn3C(C)C)cc(OC)c1OC	-19.3	
Cc1oc2ccc(O)c(CN(C)Cc3ccccc3)c2c1C(=O)Nc1cccc(Cl)c1C	-17.4	
COc1ccc(Cn2c(C(=O)O)c(CNCCc3cccs3)c3ccc(OC)cc32)cc1	-23.6	
COc1ccc(OC)c(NS(=O)(=O)c2ccc3c(c2)C(C)(C)C(=O)N3C)c1	-4.35	
Cc1ccc(NC(=O)c2nc(S(=O)(=O)Cc3ccc(F)cc3)ncc2Cl)cc1C		1.65 µM (active)
COc1ccc(OC)c(Nc2ncnc3c2cnn3-c2cccc(Cl)c2)c1	6.25	
CC(C)(C)c1ccc(OCC(=O)NCC2(N3CCOCC3)CCCCC2)cc1	-38.2	
Cc1ccc(NC(=O)c2c(C)oc3ccc(O)c(CN(C)Cc4ccccc4)c23)c(C)c1	-15.8	
Cc1ccc(NC(=O)c2c(C)oc3ccc(O)c(CN4CCCCCC4)c23)cc1	-9.84	
COc1ccc(S(=O)(=O)N(C)Cc2nc(-c3cccc(C)c3)no2)cc1	-29.1	
CC(C)(C)c1ccc(C2NC(=O)c3n[nH]c(-c4cccs4)c32)cc1 (stereo not given)	-100	
COC(=O)CN1C(=O)C(O)(CC(=O)c2ccc(F)cc2)c2ccccc21 (stereo not given)	-21.4	
CCSc1ccccc1C(=O)Nc1ccc(-c2nc3ccccc3s2)c(O)c1		4.65 µM (active)
CCCCN1C(C(=O)c2ccccc2)=C(OC(C)=O)c2ccccc2S1(=O)=O	-15.5	

Compound	activity, negative = inhibition [%]	Potency
CCCN(C(=O)Cn1ncc2c([nH]c3ccc(C)cc32)c1=O)c1ccccc1C	1.08	
CC(=O)c1ccc(N2CCN(c3ncnc4c3c(-c3ccccc3)cn4-c3cccc(C)c3)CC2)cc1	6.25	
COc1ccccc1C(=O)Nc1sc(Nc2ccccc2)nc1C(N)=O		18.5 µM (active)
Cc1ccc(Cl)cc1NC(=O)CCn1cnc2ccccc2c1=O	-0.138	
O=C(Nc1ccc(Cl)cc1F)c1cc(S(=O)(=O)NC2CCCCCC2)ccc1F	-26.2	
CCCc1cc(=O)oc2cc(C)c3c(-c4ccccc4)c(C)oc3c12	-1.83	
O=C(Nc1ccc(Cl)cc1)C1CCC(CNS(=O)(=O)c2ccc(Br)s2)CC1 (stereo not given)	-26	
O=C(NCc1ccc(Cl)cc1Cl)c1cccc(N2CCCS2(=O)=O)c1	19	
Cc1nnc(N2CCCC(C(=O)Nc3cc(F)ccc3F)C2)c2nn(-c3ccccc3)c(C)c12 (stereo not given)	-20.1	
COc1ccc(Cl)cc1NC(=O)c1c(NCc2cccs2)sc2c1CCC(C)C2 (stereo not given)	0	
CCOC(=O)c1c(NC(=O)c2ccc(S(=O)(=O)N3CCC(C)CC3)cc2)sc2c1CCN(C(C)C)C2	6.25	
CC(C)CS(=O)(=O)c1oc(-c2ccc(F)cc2)nc1S(=O)(=O)c1ccccc1		0.656 µM (active)
CCC1CCCCN1CCCNC(=O)c1cc2c(Cl)nc3ccccc3c2s1 (stereo not given)		14.7 µM (active)
Cc1ccccc1OCc1ccc(-c2nc(C#N)c(N3CCN(C)CC3)o2)o1	-14.4	
Cc1nn(C(C)C(=O)NC2CCC(C)CC2)c(=O)c2c1sc1ccccc12 (stereo not given)		5.21 µM (active)
CCOCCc1nn2c(=O)cc(COC(=O)c3ccc(NC(=O)c4cccs4)cc3)nc2s1	-7.25	
Cc1c2cnn(CC(=O)NCc3ccccc3)c(=O)c2c(C)n1Cc1cccc(Cl)c1	-19.8	
O=C(NC1CCN(Cc2ccccc2)CC1)c1ccc(Cn2c(=O)c3ccccc3n(Cc3ccc(F)cc3)c2=O)cc1		2.61 µM (active)
Cc1cccc(Nc2nnc(-c3ccc(C)c(S(=O)(=O)N4CCN(C)CC4)c3)c3ccccc23)c1		14.7 µM (active)
Cc1nc2nncn2c(NCc2ccc(Cl)cc2)c1C	-6.25	
COc1cc(OC)cc(C(=O)Nc2cc3nn(-c4ccccc4)nc3cc2Cl)c1	-26.8	
Cc1ccc(-n2ncc(C(=O)NCCCN3CCc4ccccc4C3)c2C2CCN(C(=O)OC(C)(C)C)CC2)cc1C		20.7 µM (active)
Cc1ccc(-c2nc3scc(CCNC(=O)c4cccc(Br)c4)n3n2)cc1	0	
O=C(NCCc1ccccc1Cl)c1ccc2c(=O)n(-c3ccccc3)c(=O)[nH]c2c1	-43.6	
COc1ccc(-n2nc3c(N4CCCC(C(=O)NCc5ccccc5C)C4)nnc(C)c3c2C)cc1 (stereo not given)		5.85 µM (active)

Compound	activity, negative = inhibition [%]	Potency
COc1ccc(S(=O)(=O)NC2(C(F)(F)F)NC(=O)N(CCc3ccc(OC)c(OC)c3)C2=O)cc1 (stereo not given)	-12.2	
Cc1ccc(N2CC(C(=O)NCCS(=O)(=O)N3CCN(c4ccccc4F)CC3)CC2=O)cc1 (stereo not given)	1.3	
CN(c1ccccc1)S(=O)(=O)c1ccc(NC(=O)c2nc(S(C)(=O)=O)ncc2Cl)cc1		0.736 µM (active)
COc1ccc(NC(=O)CCS(=O)(=O)c2nc(-c3cccs3)cc(C(F)(F)F)n2)cc1OC		16.5 µM (active)
Cc1cccc(CN2C(=O)c3ccccc3Sc3ccc(C(=O)NC4CCCCC4)cc32)c1	6.25	
CCCCn1c(=N)n(CCOc2ccccc2OC)c2ccccc21		6.56 µM (active)
COc1ccc(C)cc1NC(=O)c1cc(S(=O)(=O)N2CCN(c3cccc(C)c3C)CC2)ccc1F	6.25	
Cc1oc2ccc(O)c(CN(C)Cc3ccccc3)c2c1C(=O)Nc1ccccc1	-8.08	
CCCc1ccc(NC(=O)C2CCN(c3cnccn3)CC2)cc1	-23.8	
CSc1cccc(NC(=O)Cn2cnc(S(=O)(=O)N3CCCC3)c2)c1	0.892	
COc1ccc(-c2nc(SCC(=O)NCc3ccccc3Cl)n[nH]2)cc1	5.77	
COc1cccc(NC(=O)CSc2c3c(nc4ccccc24)CCCC3)c1	-76.4	
Cc1cccc(NC(=O)Cn2nc(-c3ccc(Cl)cc3)c3ccccc3c2=O)c1	-100	
Cc1ccc(S(=O)(=O)c2nc(S(=O)(=O)c3ccccc3)sc2NCCCOC(C)C)cc1	-4.2	
CCOc1ccc(Nc2nc(-c3cccc(Cl)c3)c3c(n2)-c2ccccc2OC3)cc1		2.07 µM (active)
CCCS(=O)(=O)c1ncc(Cl)c(C(=O)Nc2scc(-c3ccccc3)c2C(=O)OCC)n1	-21.1	
Cc1cccc(Nc2nc(Nc3cccc(C)c3)nc(N3CCOCC3)n2)c1		1.47 µM (active)
CCOC(=O)C1=C(C)NC(=O)NC1c1cn(-c2ccccc2)nc1-c1ccc(OC(C)C)cc1 (stereo not given)	2.95	
CCOCCCNC(=O)C1CCN(c2nc3ccc(Cl)cc3[nH]2)CC1	20.5	
CCCCCn1c(-c2cccc(C)c2)nc2ccccc21	-18.9	
COc1ccc(-c2cc(C(=O)Nc3ccc4c(c3)OCO4)no2)cc1	-7.44	
CCCN1CCN(CCCNC(=O)c2cc3c(s2)-c2c(C)cccc2OC3)CC1		18.5 µM (active)
CCC1CCCCN1CCCNC(=O)c1ccc2c(c1)N(Cc1cccc(Cl)c1)C(=O)c1ccccc1S2(=O)=O (stereo not given)	0	
CCS(=O)(=O)c1ncc(Cl)c(C(=O)N2CCN(c3ccc(OC)cc3)CC2)n1		4.65 µM (active)
O=c1oc2ccccc2cc1-c1cn2cc(Cc3ccccc3F)sc2n1	17.9	
